The structures appear in SMILES notation. “And” between values parts separate entries of the source, which are not always exact repeats. Equal entries are not always repeated. A structure can be active in one record and inactive in another. The source made the active and inactive calls. The calls were made as follows: active = hit-call score of the fitted dose curve at least 0.9, where 1 is the maximum; inactive = score below 0.9.

Test [1] in a line: APR_HepG2_NuclearSize_72hr: Apredica 72-hour HepG2 Assay for Nuclear Size (AID 2282925). As to conditions: high-content imaging, actives raise or lower the signal. The gist of the method:
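Read-out: nuclear diameter from Hoechst 33342 images (ArrayScan, 20x, six fields/well), via cell-cycle image analysis. HepG2 were dosed 0.39–200 uM for 72 hr in 0.5% DMSO. Bidirectional fit relative to DMSO.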

Test [2] in a line: ATG_CRE_CIS: Attagene CIS-FACTORIAL HepG2 Assay for human cAMP Responsive Element (CRE) binding protein 3 (AID 2282926). As to conditions: HepG2 CRE cis-reporter, Attagene multiplexed mRNA; actives raise or lower the signal. The gist of the method: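 Endogenous transcription factor activity read via CRE-regulated reporter transcripts in transfected HepG2 cells. After 24 h exposure, RNA was reverse-transcribed, amplified, fluorescently labelled and sized by capillary electrophoresis; gain or loss fitted against DMSO.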

Test [3] addresses CCAAT/enhancer-binding protein beta (Homo sapiens) (UniProt P17676). As to the kind of experiment: ATG_C_EBP_CIS: Attagene CIS-FACTORIAL HepG2 Assay for human CCAAT/Enhancer Binding Protein (C/EBP) beta (AID 2282927). As to conditions: HepG2 Attagene cis-factorial transcription factor reporter; actives raise or lower the signal. Summed up: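 HepG2 transiently transfected with multiplexed reporter units under cis-regulatory promoters reporting endogenous C/EBPb activity. After 24 h exposure, reporter mRNA assayed by RT-PCR, fluorescent labelling, HpaI digestion and capillary electrophoresis; bidirectional fitting versus DMSO.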

Test [4] can be described thus: ATG_CMV_CIS: Attagene CIS-FACTORIAL HepG2 Assay for human CMV (Internal Marker) (AID 2282928).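 Also: endpoint acts as a background internal control marker rather than a target.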 The note with it: HepG2 CMV promoter reporter, transcription factor profiling; actives raise or lower the signal. Summed up:
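Bidirectional fits against DMSO are applied to reporter mRNA, read by RT-PCR with capillary electrophoresis, from HepG2 cells exposed 24 h. The endpoint serves as an internal CMV background marker within the cis-factorial reporter panel.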

Test [5] is described as follows: ATG_DR4_LXR_CIS: Attagene CIS-FACTORIAL HepG2 Assay for human Liver X Receptor (LXR), DR4 submotif (AID 2282929). The note with it: HepG2 Attagene DR4 cis-reporter, mRNA transcription; actives raise or lower the signal. Summed up: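 Measures endogenous transcription factor activity via a DR4-driven reporter transcript in human HepG2 cells. Compounds incubated 24 h; mRNA quantified by RT-PCR and capillary electrophoresis, analysed as gain or loss of signal versus DMSO.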

In test [6] the target is Aryl hydrocarbon receptor (Homo sapiens) (UniProt P35869). The experiment in a line: ATG_Ahr_CIS: Attagene CIS-FACTORIAL HepG2 Assay for human Aryl Hydrocarbon Receptor (Ahr) (AID 2282930). The note with it: HepG2 AhR cis-factorial reporter transcription; actives raise or lower the signal. The gist of the method:
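HepG2 cells transiently transfected with cis-element-driven multiplexed reporter units; endogenous AhR activity read as reporter mRNA 24 h after dosing, via RT-PCR, 6-FAM labelling, HpaI digestion and capillary electrophoresis. Bidirectional fit relative to DMSO.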

Test [7] in a line: ATG_AP_1_CIS: Attagene CIS-FACTORIAL HepG2 Assay for human Activator Protein 1 (AP-1) (AID 2282931). As to conditions: HepG2 Attagene cis-factorial AP-1 reporter mRNA; actives raise or lower the signal. The gist of the method: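 Bidirectional concentration-response fitting against DMSO controls. Underlying signal: reporter mRNA from cis-promoter constructs in transiently transfected HepG2, measured after 24 h by RT-PCR and capillary electrophoresis.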

The nature of test [8]: ATG_BRE_CIS: Attagene CIS-FACTORIAL HepG2 Assay for human Bone Morphogenetic Protein (BMP) Response Element (BRE) (AID 2282933). The note with it: HepG2 BMP response element reporter, Attagene transcription factor profiling; actives raise or lower the signal. The gist of the method: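 HepG2 cells transiently transfected with multiplexed cis-element reporter units were dosed with chemical for 24 h. Reporter mRNA was measured by RT-PCR with fluorescent labelling, HpaI digestion and capillary electrophoresis; bidirectional fitting relative to DMSO.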

Test [9] concerns the target Retinoic acid receptor alpha (Homo sapiens) (UniProt P10276). The experiment in a line: ATG_DR5_RAR_CIS: Attagene CIS-FACTORIAL HepG2 Assay for human Retinoic Acid Receptor Alpha (RARE), DR5 submotif (AID 2282934).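 As to AC50: reporter responds to endogenous RAR alpha beta and gamma in HepG2 not RARA alone.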 As to conditions: HepG2 Attagene cis-factorial RARE DR5 reporter, mRNA; actives raise or lower the signal. Summed up:
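HepG2 cells transiently transfected with multiplexed reporter units; DR5 cis-element drives reporter through endogenous transcription factors. After 24 h dosing, reporter mRNA quantified by RT-PCR, fluorescent labeling, HpaI digestion and capillary electrophoresis; bidirectional fitting versus DMSO.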

Test [10] can be described thus: ATG_AP_2_CIS: Attagene CIS-FACTORIAL HepG2 Assay for human Activator Protein 2 (AP-2) (AID 2282932). As to conditions: HepG2 AP-2 cis-reporter, Attagene transcription factor profiling; actives raise or lower the signal. Summed up: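 Liver-derived HepG2 line, cis-reporter system measuring endogenous factors; 24 h dosing; reporter mRNA detected by fluorescent RT-PCR and capillary electrophoresis.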

Chain of Retinoic acid receptor alpha (Homo sapiens) (P10276 whole entry, looked up): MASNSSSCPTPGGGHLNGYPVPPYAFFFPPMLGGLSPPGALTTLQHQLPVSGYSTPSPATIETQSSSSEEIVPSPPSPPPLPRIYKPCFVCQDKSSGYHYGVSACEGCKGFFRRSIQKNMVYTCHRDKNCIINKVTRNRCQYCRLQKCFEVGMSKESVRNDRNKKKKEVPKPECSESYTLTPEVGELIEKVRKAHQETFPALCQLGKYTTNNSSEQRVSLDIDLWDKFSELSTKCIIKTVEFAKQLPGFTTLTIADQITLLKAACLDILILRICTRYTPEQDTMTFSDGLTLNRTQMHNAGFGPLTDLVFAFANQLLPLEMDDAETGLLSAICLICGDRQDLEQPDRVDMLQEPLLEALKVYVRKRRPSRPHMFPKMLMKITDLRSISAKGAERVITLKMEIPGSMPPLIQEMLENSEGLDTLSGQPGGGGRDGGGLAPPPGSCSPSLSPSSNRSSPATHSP
Chain of CCAAT/enhancer-binding protein beta (Homo sapiens) (P17676 whole entry, looked up): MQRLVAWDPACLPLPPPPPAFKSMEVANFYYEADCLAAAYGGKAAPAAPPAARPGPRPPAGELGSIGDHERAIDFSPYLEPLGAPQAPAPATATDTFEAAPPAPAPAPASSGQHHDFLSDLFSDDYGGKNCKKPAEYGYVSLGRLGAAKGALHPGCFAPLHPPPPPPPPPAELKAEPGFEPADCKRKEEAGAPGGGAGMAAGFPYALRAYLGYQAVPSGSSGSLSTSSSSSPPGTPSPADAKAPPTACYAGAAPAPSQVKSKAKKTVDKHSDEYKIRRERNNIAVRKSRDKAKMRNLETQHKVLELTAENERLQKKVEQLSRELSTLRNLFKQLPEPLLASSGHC
Chain of Aryl hydrocarbon receptor (Homo sapiens) (P35869 whole entry, looked up): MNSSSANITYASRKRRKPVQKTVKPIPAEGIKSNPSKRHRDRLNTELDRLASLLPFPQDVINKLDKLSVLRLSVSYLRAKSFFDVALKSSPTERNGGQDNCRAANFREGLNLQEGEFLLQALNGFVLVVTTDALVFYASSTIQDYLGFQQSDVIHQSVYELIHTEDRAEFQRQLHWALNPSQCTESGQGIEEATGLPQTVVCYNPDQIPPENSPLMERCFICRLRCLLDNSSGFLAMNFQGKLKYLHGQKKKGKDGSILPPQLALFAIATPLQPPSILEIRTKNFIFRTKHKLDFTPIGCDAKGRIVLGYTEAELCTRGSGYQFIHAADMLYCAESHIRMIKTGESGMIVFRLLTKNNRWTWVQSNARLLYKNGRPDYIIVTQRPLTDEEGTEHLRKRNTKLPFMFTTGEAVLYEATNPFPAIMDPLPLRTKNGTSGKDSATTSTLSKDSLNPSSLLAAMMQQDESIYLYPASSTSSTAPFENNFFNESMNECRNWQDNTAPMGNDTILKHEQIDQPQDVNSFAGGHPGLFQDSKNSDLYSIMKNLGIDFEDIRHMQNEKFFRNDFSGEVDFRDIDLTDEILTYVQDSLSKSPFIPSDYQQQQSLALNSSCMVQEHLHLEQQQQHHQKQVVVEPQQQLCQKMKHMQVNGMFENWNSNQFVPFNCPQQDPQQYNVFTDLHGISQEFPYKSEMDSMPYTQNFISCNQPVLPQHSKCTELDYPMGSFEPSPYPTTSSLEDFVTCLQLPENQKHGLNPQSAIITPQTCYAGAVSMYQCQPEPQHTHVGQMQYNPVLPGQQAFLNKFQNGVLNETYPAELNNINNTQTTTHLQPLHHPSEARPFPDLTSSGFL

In the case of `COCC(C)O` (configuration not stated), the result in [1], in test [2], in test [3], in test [4], in test [5] and in test [6] was inactive. The outcome in test [7] and in test [8] was inactive.
`C#C[C@]1(O)CC[C@H]2[C@@H]3CCC4=CC(=O)CC[C@@H]4[C@H]3CC[C@@]21C`: the result in test [1], in test [2], in [3], in [4], in test [6] and in test [7] was inactive. Further, the result in test [8] and in test [9] was inactive. Further, the AC50 (in general, the concentration giving half of the maximal activity seen) in [6] is 71.5 µM (active) and 50 µM (active).
In the case of `Cc1cc(C)c(O)c(C)c1`, the outcome in [1], in [2], in [3], in [5], in test [6] and in test [7] was inactive. Moreover, the outcome in test [8] was inactive. In addition, the AC50 in [4] was 100 µM (active).
Regarding `CN(C)C=O`, the call in [1], in test [2], in test [3], in test [4], in test [5] and in test [6] was inactive. For the same compound, the compound was called inactive in [7] and in [8].
As for `CC(C)(C)c1cccc(C(C)(C)C)c1O`, the outcome in test [1], in test [3], in [5], in [6], in [10] and in [8] was inactive. Further, the AC50 in test [2] is 146 µM (active); in test [4], 100 µM (active); in [7] it was 128 µM (active); in test [9], 100 µM (active).
Consider `CN1CCC[C@H]1c1cccnc1`, for which the call in [1], in test [2], in test [3], in [4], in test [5] and in [6] was inactive. The call in test [7] and in test [8] was inactive.
For the compound `O=C(OCCOCCOC(=O)c1ccccc1)c1ccccc1`, the compound was classed as inactive in [1], in [2], in test [3], in [4], in test [5] and in test [7]. Moreover, the call in [8] and in test [9] was inactive. Besides, the AC50 in test [6] is 71.3 µM (active).
As for `CC(=O)NC1(c2cccc(F)c2)CCN(CC[C@@]2(c3ccc(Cl)c(Cl)c3)CN(c3ccccc3)C(=O)CO2)CC1`, the outcome in test [1] and in [6] was inactive. Also, the AC50 was 46.6 µM (active) in test [2]; 54.7 µM (active) in test [3]; 45.2 µM (active) in [4]; 37.2 µM (active) in [5]; 14.5 µM (active) in test [7]; 61.8 µM (active) in test [8].
On to `O=C1OC2(c3ccccc31)c1cc(Br)c(O)c(Br)c1Oc1c2cc(Br)c(O)c1Br`, for which the outcome in [2], in [3], in test [4], in test [5], in test [6] and in test [7] was inactive. In addition, the compound was classed as inactive in test [10], in [8] and in [9]. In addition, in test [4], the half-maximal activity concentration (AC50) is 93 µM (active).
As to `Oc1cccc(O)c1`, the compound was classed as inactive in test [1], in test [2], in [3], in test [4], in test [5] and in test [6]. For the same compound, the compound was classed as inactive in test [7]. For the same compound, the AC50 in test [8] was 29.7 µM (active).
For the compound `CCCCCCCCOC(=O)CCCCCCCCC(=O)OCCCCCCCC`, the compound was classed as inactive in [1], in test [2], in test [3], in test [4], in [5] and in [6]. For the same compound, the compound was called inactive in test [7], in test [8] and in test [9].
Take `CC(O)CO` (configuration not stated): the call in test [1], in test [2], in [3], in test [4], in [5] and in test [6] was inactive. Besides, the call in [7], in [8] and in test [9] was inactive.
In the case of `CC[C@H](C)[C@@H](C(=O)O)n1sc2ccccc2c1=O`, the result in [1], in test [2], in test [3], in [4], in test [5] and in test [6] was inactive. For the same compound, the result in test [7], in test [8] and in test [9] was inactive.
As for `CC(O)C(=O)O` (configuration not stated), the compound was called inactive in [2], in test [3], in [4], in test [5], in test [6] and in test [7]. Further, the outcome in test [10] and in test [8] was inactive.
Regarding `CCCCCCCCCCCCN1CCCC1=O`, the compound was called inactive in [1], in test [2], in test [3], in test [4], in test [5] and in test [6]. For the same compound, the result in [7], in [8] and in [9] was inactive.
As to `CCc1ccc(CCOc2ccc(CC3SC(=O)NC3=O)cc2)nc1` (configuration not stated), the outcome in test [1], in test [2], in [3], in [4], in test [5] and in test [6] was inactive. Moreover, the result in [7] and in test [8] was inactive.
Turning to `CC(C)(C)c1ccc(O)c(C(C)(C)C)c1`, the outcome in [1], in [2], in [3], in test [4], in test [5] and in test [6] was inactive. The result in test [10], in test [8] and in [9] was inactive. The half-maximal activity concentration (AC50) in test [7] is 15.9 µM (active).
For the compound `CCCCCCCCCCCCCC[N+](C)(C)C`, the result in test [2], in [3], in test [4], in test [5], in test [6] and in [10] was inactive. Also, the outcome in test [9] was inactive. Further, the AC50 in test [4] was 15.2 µM (active); in test [5], 16.6 µM (active); in test [7], 6.78 µM (active) and 7.32 µM (active); in [8], 13.1 µM (active) and 4.06 µM (active).
Turning to `CCCCCCCCCCCCCCCS(=O)(=O)Oc1ccccc1`, the result in test [1], in [2], in [3], in test [4], in test [5] and in test [6] was inactive. Also, the outcome in test [7] and in [8] was inactive.

The record behind these values is PubChem BioAssay (EPA / NIEHS).
